Only some compounds are listed: those with a hit (about 19% of all), similar ones and a draw of the others.
TDP1 cell CPT: DT40-hTDP1 cell growth loss with CPT | chicken DT40 Tdp1-/-;hTDP1 cells + 20 nM CPT, ATP luminescence, 48 h | Potency, µM (titrated, usually from 46.2 µM), without a hit: at the highest dose activity change, negative = growth inhibition, hits mostly inhibitors | actives 12% (n = 420,000) | AID 686979; note: nearly all actives have a fitted effect of over 55% in size
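Chicken DT40 Tdp1-/- cells stably complemented with human TDP1 were seeded at 400 cells/well in medium containing 20 nM camptothecin, exposed to pin-transferred compounds, and grown at 37 °C for at least 48 hr. Viability was read as ATP luminescence.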
DT40 TDP1 no CPT: qHTS for Inhibitors of human tyrosyl-DNA phosphodiesterase 1 (TDP1): qHTS in cells in absence of CPT; DT40 Tdp1-/- hTDP1 cells, no CPT, ATP luminescence, 48 h; Potency, µM (top dose mostly 46.2 µM), for inactives: at the highest dose activity change, negative = growth inhibition, most hits filed as inhibitors; actives 15% (n = 420,000); AID 686978, 2013; note: nearly all actives have a fitted effect of over 55% in size
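No-CPT arm: Tdp1-/-;hTDP1 DT40 cells (400/well) plus compounds, incubated ≥48 hr at 37 °C. Readout CellTiter-Glo luminescence.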
KB-3-1 tox: kills parental KB-3-1 adenocarcinoma cells; KB-3-1 viability, CellTiter-Glo ATP luminescence, 72 h; Potency, µM (doses to about 46.1 µM), hits mostly cytotoxic; actives 1.4% (n = 400,000); AID 1347075; note: nearly all actives have a fitted effect of over 60% in size
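Parental KB-3-1 adenocarcinoma cells in phenol-red-free DMEM with 10% FBS were pin-treated with compounds at several concentrations, incubated 72 h at 37 °C, and viability read by CellTiter-Glo luminescence; concentration-effect curves were fitted after normalization.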
KB-V1 cytotox: kills drug-selected multidrug resistant KB-V1 cells. KB-V1 MDR cells viability, CellTiter-Glo, 72 h. Potency, µM (top dose mostly 46.1 µM), most hits filed as cytotoxic. actives 3.4% (n = 400,000). AID 1347076; note: nearly all actives have a fitted effect of over 60% in size
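KB-V1, DMEM (no phenol red) + 10% FBS; cpd pin-transferred, titration series; 72 h, 37 degrees C; CellTiter-Glo, luminescence. Data normalized, curve-fit.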
HT1080NT lethal: kills 2HG-producing HT-1080-NT fibrosarcoma cells. HT-1080-NT fibrosarcoma viability, CellTiter-Glo ATP luminescence, 48 h. Potency, µM (top dose mostly 46.1 µM), without a hit: at the top dose activity, negative = less viability, actives largely listed as cytotoxic. actives 1.6% (n = 360,000);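 note: NT is the 2HG producing partner of a matched IDH1 knockdown line; 0% = DMSO-treated cells and -100% = media-only wells without cells; nearly all actives have a fitted effect of over 55% in size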
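Compounds were tested in concentration-response format on HT-1080-NT cells for 48 hours at 37 degrees C. Cell viability came from CellTiter-Glo luminescence; curves were classified by r2, response magnitude and activity.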
HT1080 IDH1KD tx: HT-1080 IDH1 knockdown cell toxicity (counter line). HT-1080 IDH1 knockdown viability, ATP luminescence, 48 h. Potency, µM (top dose mostly 46.1 µM), without a hit: at the top dose activity, negative = toxicity, hits mostly cytotoxic. actives 2% (n = 360,000). AID 686971;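 note: 0% = DMSO wells and -100% = cell-free medium wells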
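Luminescent ATP read-out (CellTiter-Glo, 10 min at room temperature) after 48 h compound exposure at 37 °C gave viability of IDH1-knockdown HT-1080 cells. Activity was normalised to DMSO and cell-free wells, then fitted as concentration-response curves.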
An asterisk follows results filed as active; i = inactive; ? = inconclusive; . = not tested or not shown; ! = not confirmed by another sample; [ ] = another dose, or the depositor's remark. Calls come from the whole dose curve; as a rule, active = well fitted curve in the direction sought with a large enough effect; inconclusive = small, poorly fitted or top-dose-only effect, or another doubt; inactive = no such curve, though single readings can be large; an effect the other way counts as inactive or inconclusive. Unless noted, % is set by controls: 0 for no effect and ±100 for the full control effect; potency is the fitted concentration of half-maximal effect.

SMILES	TDP1 cell CPT	DT40 TDP1 no CPT	KB-3-1 tox	KB-V1 cytotox	HT1080NT lethal	HT1080 IDH1KD tx
O=C(COc1ccc2oc3c(c2c1)CCCC3)Nc1ccc(Br)cc1	14.6µM*	?	i	?	.	.
O=C(N/N=C/C(Cl)=C/c1ccccc1)c1ccc2c(c1)OCO2	?	20.6µM*	?	?	?	?
Cc1cccc(C)c1NC(=O)CSC(=O)c1sc2ccccc2c1Cl	11.4%	-2.5%	i	i	13.0%	9.0%
COc1cc(=O)n2c(c1C(=O)N(C)Cc1nonc1C)CCN(Cc1ccccc1F)CC2	2.5%[9.04 µM]	-22.9%	.	.	.	.
Cc1nnc(SCC(=O)N(C)C2CCCCC2)s1	-7.8%	-0.9%	i	i	28.6%	4.1%
COc1ccc(C(NC(=O)CC(C)C)c2c(O)ccc3ccccc23)cc1 (stereo not given)	?	?	?	i	?	?
Cc1ccc(-c2nnc(N3CCC(C)CC3)c3ccccc23)cc1C	6.51µM*	9.2µM*	i	?	?	29.1µM*
COc1ccc(OC)c(NC(=O)c2ccc(-c3csc(C)n3)cc2)c1	?	?	i	?	-25.2%	-12.0%
Cc1ccc2c(c1)N(CC(=O)NCC1CCCO1)C(=O)C(C)O2 (stereo not given)	-0.1%	1.7%	i	i	2.7%	8.8%
C/C(CC(=O)NCCN1CCOCC1)=N\NC(=O)c1ccncc1	6.4%	1.3%	i	i	12.2%	10.8%
Cc1ccc(C)c(NC(=O)CN(C)S(=O)(=O)c2ccc3c(c2)CCC(=O)N3)c1	-10.5%	-26.8%	i	i	.	.
O=C(C[C@H]1C(=O)N(CCc2ccccc2)C[C@@H]1Cc1ccccc1)Nc1ccc(Br)cc1	?	?	i	?	-17.1%	?
O=C(NCc1nc(-c2ccc(Cl)cc2)no1)c1ccc2c(c1)OCO2	-4.4%	-16.6%	i	?	-25.8%	-10.4%
CCn1cc2nc(SCc3cccc(C(F)(F)F)c3)n(CCc3ccccc3)c(=O)c2n1	23.1µM*	13µM*	i	?	.	.
CN(C)/C=C/c1oc2ccc(O)cc2c1[N+](=O)[O-]	5.4%	?	i	i	-20.8%	-29.0%
CCOC(=O)c1ccccc1N/C=C/C(=O)c1cccs1	?	20.6µM*	i	?	4.0%	5.7%
Cc1ccc(NC(=O)CNCc2ccccc2Cl)cc1S(=O)(=O)N(C)C	-16.1%	-23.8%	i	i	-9.0%	-7.4%
CCN(CC)CC(=O)Nc1sc2c(c1C(=O)c1ccccc1OC)CCC2	16.4µM*	14.6µM*	?	?	?	?
CCOc1cc(S(=O)(=O)n2nc(C)cc2C)ccc1Br	11.2%	?	i	?	-5.3%	-12.2%
CCCn1c(NC(=S)Nc2ccccc2)nc2ccccc21	?	?	?	16.4µM*	-5.1%	-5.7%
CCCn1c(C(C)Nc2nc(-c3ccc(Cl)c([N+](=O)[O-])c3)cs2)nc2ccccc21 (stereo not given)	23.1µM*	?	?	?	?	-25.4%
CCOC(=O)C1=C(N)OC2=C(C(=O)CC(C)(C)C2)C1c1cc(CSc2nnnn2C)cs1 (stereo not given)	-19.1%	-19.6%	i	i	10.5%	-4.8%
CCOC(=O)C1(Cc2ccccc2C(F)(F)F)CCN(C2CCN(C(C)=O)CC2)CC1	2.6%	-26.6%	i	i	-20.5%	-0.3%
CC1CCCN(C(=O)c2ccc(CSc3nc4ccncc4n3Cc3ccccc3)cc2)C1 (stereo not given)	16.4µM*	23.1µM*	i	i	.	.
Cn1c(=O)cc(OCCCC(=O)NC2CCCC2)c2ccccc21	?	?	i	14.6µM*	?	-27.2%
SMILES	TDP1 cell CPT	DT40 TDP1 no CPT	KB-3-1 tox	KB-V1 cytotox	HT1080NT lethal	HT1080 IDH1KD tx
Cc1ccccc1NC(=O)c1cccc2nc3ccccc3nc12	?	23.1µM*	?	?	-8.6%	-0.9%
COc1ccccc1C(=O)NC(=S)/C=C1/N(C)c2ccccc2C1(C)C	?	?	i	i	-15.0%	-76.8%
CCc1ccc(NC(=O)C(C)OC(=O)c2ccc(NS(=O)(=O)c3ccc(C)c([N+](=O)[O-])c3)cc2)cc1 (stereo not given)	?	?	23.1µM*	?	?	?
C/C(=N\NC(=S)NCCc1ccccc1)c1cccs1	5.17µM*	5.17µM*	i	?	0.0%	-1.8%
O=C(Nc1nnc(-c2ccccn2)o1)c1ccc(Br)cc1	?	18.4µM*	i	i	?	-27.1%
O=C(c1ccc(COc2ccc3c(c2)CCC3)o1)N1CCN(c2ccccc2)CC1	14.6µM*	?	i	?	?	-2.3%[9.24 µM]
CSc1ccc(CNC(=O)C2(C)CCCN(C(C)=O)C2)cc1 (stereo not given)	-13.6%	0.2%	i	i	23.9%	22.8%
Cc1cccc(NC(=O)COc2cccc3c(=O)n(C)ccc23)c1C	23.1µM*	18.4µM*	i	i	.	.
C=CC1=C(C(=O)O)N2C(=O)[C@@H](NC(=O)/C(=N/OCC(=O)O)c3csc(N)n3)[C@H]2SC1 (stereo in doubt)	-9.8%[21.1 µM]	-0.8%[21.1 µM]	.	.	.	.
CCN(C(=O)C(=O)c1c(C)[nH]c2ccccc12)c1ccccc1	?	?	i	i	.	.
Cc1ccc(CSCc2nnc(SCC(=O)N3CCN(c4ccccc4)CC3)n2C)cc1	?	16.4µM*	?	i	-6.3%	-20.9%
O=C(CC(=O)N/N=C/c1c(Cl)cccc1Cl)NCc1cccnc1	-12.9%	-15.5%	i	i	-0.3%	18.7%
COc1ccc(NC(=S)N(CCc2c(C)[nH]c3ccccc23)Cc2ccco2)cc1	?	?	i	i	-7.6%	-19.3%
N#CCCN1CCN(C(=S)c2ccc(-c3cc(Cl)ccc3Cl)o2)CC1	-22.2%	?	i	6.51µM*	-10.6%	-0.4%

High-throughput results: PubChem BioAssay, National Center for Advancing Translational Sciences (NCATS)
